Measured values as given in PubChem BioAssay (NCI).
This is part of a sample that, as a whole, favours compounds with a hit. Of some 79,000 tested, about 15% had one in any assay. A number with no mark means an inactive call. Active and inactive are the calls of the source. No stated cut-off is given here; in the data, active means growth inhibition above about 70%; inactive means the rest.

Test: NCI Yeast Anticancer Drug Screen. Data for the wt1 strain (AID 149);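 further: 0% = growth of vehicle-treated wt1 cultures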
Settings: S. cerevisiae wt1 strain (SPY 50644) growth inhibition, hits give high values
Experimental: Growth inhibition of yeast strains with defined genetic alterations is measured as a screen for potential anti-cancer activity. Selected strains with alterations in DNA damage repair or cell cycle control were exposed to compounds and growth inhibition was measured relative to vehicle treated controls. The strain used in this assay is wt1

SMILES	growth inhibition (at 1.2 µM) [%]	growth inhibition (at 3.7 µM) [%]	growth inhibition (at 11.0 µM)	growth inhibition (at 33.0 µM)	growth inhibition (at 100.0 µM)
N#CSCC1COc2ccccc2O1 (stereo not given)	-49	-49	-28%	54%	97% (active)
Cc1ccc([N+](=O)[O-])c2c(NCCC[N+](C)(C)[O-])c3ccccc3nc12	-5	0	2%	2%	2%
C/C(=N/NC(=S)Nc1ccccc1C)c1ccccn1	-11	-10	-9%	-10%	-8%
CCN(CC)CCNc1ccc2nc(C)n3c4ccc(OC)cc4c(=O)c1c23	27	21	28%	15%	21%
CCCCS/C(=C(/C#N)C(N)=O)c1cc2c([nH]1)CCCC2	-9	0	-8%	-12%	56%
c1ccc2nc3c(nc2c1)sc1ccccc13	1	4	17%	27%	23%
Fc1ccc(Nc2ccc3ccccc3c2)cc1	-1	0	-2%	21%	41%
O=[N+]([O-])c1ccc2[nH]c3c(-c4ccccc4)nccc3c2c1	-4	-8	87% (active)	94% (active)	92% (active)
